Records with an inconclusive call do not appear. The source made the active and inactive calls. Calls follow the shape of the dose curve; as a rule, active = well fitted inhibition curve with a large enough effect; inconclusive = small, poorly fitted or top-dose-only effect; inactive = no such curve, though single readings can be large or run the other way.
test system: Zika virus NS2B-NS3 protease (unlinked complex); test: Primary screen GU Rhodamine qHTS for Zika virus inhibitors: Unlinked NS2B-NS3 protease assay (AID 1347159); conditions: Recombinant ZIKV NS2B-NS3 protease, Rhodamine110 substrate fluorescence; series mostly up to 107 µM; activity change, negative = inhibition: at the top concentration; also: nearly all actives have a fitted effect of over 60% in size
Excerpt: Avindra Nath, Ph.D., National Institute of Neurological Disorders and Stroke (NINDS), Bethesda, MD
Radhakrishnan Padmanabhan, Ph.D., Georgetown University (GU), Washington D.C.
Zika Virus causes congenital defects, including microcephaly and is associated with Guillain-Barre syndrome, eningoencephalitis and myelitis in infected adult. […] Using a target-based approach, we hope to establish a screening paradigm to uncover novel, cell-active NS2B-NS3 protease (Zika Virus) specific inhibitors from NCATS' collection of small molecules using qHTS.
Four assay panel was created to identify potential Zika Virus inhibitors. Namely, (1) GU unlinked NS2B-NS3 AMC tagged protease qHTS, (2) GU unlinked NS2B-NS3 Rhodamine tagged protease qHTS, (3) NINDS linked NS2B-NS3 AMC tagged protease qHTS, (4) NINDS linked NS2B-NS3 Rhodamine tagged protease qHTS. Active compounds were re-acquired and re-screened to confirm inhibition. Inhibitors were further screened against various confirmatory and counterscreens in dose response format.
Early Translation Branch (ETB)
National Center for Advancing Translational Sciences (NCATS), Rockville, MD
National Institute of Health (NIH), Bethesda, Maryland
Padmanabhan lab provided the NS2B hydrophilic domain and NS3 protease domain in a noncovalent complex used for the unlinked assay. Control compound aprotinin is obtained from Thermo Scientific (#78432; Waltham, Massachusetts). Rhodamine110 substrate ([N-Cbz]-Nle-Lys-Arg-Arg-Rhod110-Arg-Arg-Lys-Nle-[N-Cbz]) was purchased from either Genscript or Bachem.
1536-well Protease (Rhodamine110 Substrate) Assay:
Briefly, 3 microL of enzyme (25 nM final concentration), in assay buffer (10 mM Tris-HCl pH 8.0 with 0.01% Tween 20) were dispensed into a 1,536-well solid-bottom black plate (Greiner Bio One, Monroe, NC). Twenty-three nL of compounds (final concentration range 7.28 nM to 114 microM) or control Aprotinin (final concentration range 3.47 nM to 114 microM) were transferred via Wako Pin-tool (Wako Automation, Richmond, VA). Samples were incubated (room temperature, protected from light) for 15 minutes followed by a 1 microL Rhodamine110 substrate addition (1.5 microM final concentration). Plates were then immediately read on a ViewLux High-throughput CCD imager (PerkinElmer, Waltham, MA) equipped with FITC fluorescence optics (480(20) nm excitation, 540(25) nm emission), then incubated (room temperature, protected from light) for 15 minutes (~15% conversion). The change in fluorescence intensity over the 15-minute reaction period was normalized against no-inhibitor and no-enzyme controls and the resulting percent inhibition data were fitted to a 4-parameter Hill equation. Aprotinin was used as intraplate control.
% is scaled to controls: 0 for no effect and ±100 for the full control effect.

| SMILES | activity change, negative = inhibition |
| --- | --- |
| CNC(=O)c1c(F)cccc1Nc1nc(Nc2cc3c(cc2OC)CCN3C(=O)CN(C)C)nc2[nH]ccc12 | 69.2% (inactive) |
| c1nc2nc(Nc3ccc(N4CCOCC4)cc3)nc(NC3CCCCC3)c2[nH]1 | 74.2% [at 57.1 µM] (inactive) |
| CC(=O)Nc1sc2c(c1-c1nc3ccccc3s1)CNC2 | 0% (inactive) |
| COc1ccc2c(OCc3nnc4ccc(-c5ccccc5)nn34)ccnc2c1 | 3.67% (inactive) |
| C=CCn1c(=O)c2cnc(Nc3ccc(N4CCN(C)CC4)cc3)nc2n1-c1cccc(C(C)(C)O)n1 | 23.4% (inactive) |
| NC1(Cc2ccc(Cl)cc2)CCN(c2ncnc3[nH]ccc23)CC1 | 45.6% (inactive) |
| COc1ccc(-c2cc3c(C)nc(N)nc3n(C3CCC(OCCO)CC3)c2=O)cn1 (stereo not given) | 11.5% (inactive) |
| C=CC(=O)N1CCC[C@@H](n2nc(-c3ccc(Oc4ccccc4)cc3)c3c(N)ncnc32)C1 | 9.43% (inactive) |
| CC1COC2(CCN(c3nc(=O)c4cc(C(F)(F)F)cc([N+](=O)[O-])c4s3)CC2)O1 (stereo not given) | -14.3% (inactive) |
| NC(=O)c1cccc2cn(-c3ccc([C@@H]4CCCNC4)cc3)nc12 | 5.75% (inactive) |
| CNC(=O)c1ccc(N2C(=S)N(c3cnc(C#N)c(C(F)(F)F)c3)C(=O)C23CCC3)cc1F | -0.224% (inactive) |
| Clc1cccc(-c2nnnn2Cc2cccnc2)c1Cl | 3.69% (inactive) |
| Cc1ccc2nc(NC(=O)CSc3nc4c(c(=O)n3-c3ccccc3)SCC4)sc2c1 | 15.8% (inactive) |
| COc1cc(C(=O)N2CCC(N3CCN(C)CC3)CC2)ccc1Nc1ncc2c(n1)N(C)c1ccccc1C(=O)N2C | 0.694% (inactive) |
| CC(=O)c1c(C)c2cnc(Nc3ccc(N4CCNCC4)cn3)nc2n(C2CCCC2)c1=O | 5.34% [at 11.5 µM] (inactive) |
| CC(C)c1noc(N2CCC(COc3ccc(-c4ccc(S(C)(=O)=O)cc4)nc3)CC2)n1 | -10.8% (inactive) |
| COc1cc2c(Oc3ccc4[nH]c(C)cc4c3F)ncnc2cc1OCCCN1CCCC1 | 209% (inactive) |
| CC(C)c1cc(-c2n[nH]c(=O)n2-c2ccc3c(ccn3C)c2)c(O)cc1O | -8.36% (inactive) |
| COC(=O)Nc1nc2ccc(C(=O)c3ccc(F)cc3)cc2[nH]1 | 43.1% (inactive) |
| OCCCNc1cc(-c2ccnc(Nc3cccc(Cl)c3)n2)ccn1 | 30.9% (inactive) |

| SMILES | activity change, negative = inhibition |
| --- | --- |
| O=C1CCC[C@@H]2[C@H]3CCC[N+]4([O-])CCC[C@@H](CN12)[C@@H]34 (stereo not given in full) | 8.51% (inactive) |
| COc1cc2c(Nc3ccc(NC(=O)c4ccccc4)cc3)ncnc2cc1OCCCN1CCOCC1 | 19.7% (inactive) |
| Cc1nc(Nc2n[nH]c3c2CN(C(=O)N[C@H](CN(C)C)c2ccccc2)C3(C)C)c2sccc2n1 | -30.3% (inactive) |
| CCCNC(=O)Nc1ccc(Oc2ncnc3cc(OC)c(OC)cc23)cc1Cl | -4.2% (inactive) |
| CCc1c2c(nc3ccc(O)cc13)-c1cc3c(c(=O)n1C2)COC(=O)[C@]3(O)CC | 0.22% (inactive) |
| NC(=O)Nc1cc(-c2cccc(F)c2)sc1C(=O)N[C@H]1CCCNC1 | 66.3% (inactive) |
| CCCCOc1c(C(=O)c2c(F)cc(C)cc2F)cnc2n[nH]cc12 | 0.432% (inactive) |
| COC(=O)Nc1ccc(-c2nc(N3CCOCC3)c3cnn(C4CCN(Cc5cccnc5)CC4)c3n2)cc1 | 3.3% (inactive) |
| CNC(=O)c1cc(Oc2ccc(NC(=O)Nc3cc(C(C)(C)C)nn3-c3ccc4ncccc4c3)c(F)c2)ccn1 | 3.67% (inactive) |
| COc1cc2c(Oc3ccc(NC(=O)C4(C(=O)Nc5ccc(F)cc5)CC4)cc3F)ccnc2cc1OCCCN1CCOCC1 | 123% (inactive) |
| Fc1cc(-c2cccc3ncc(-c4cnn(C5CCNCC5)c4)nc23)cc(F)c1CN1CCOCC1 | 97% (inactive) |
| C[C@]1(CO)CN(c2cc(C(=O)Nc3ccc4c(c3)-c3c(c(C(N)=O)nn3-c3ccc(F)cc3)CC4)c(Cl)cn2)C[C@@]1(C)CO | 7.02% (inactive) |
| COc1cc2nccc(Oc3ccc(NC(=O)C4(C(=O)Nc5ccc(F)cc5)CC4)cc3)c2cc1OC | 55.3% (inactive) |
| COc1cc2c(Oc3ccc(-c4cnc(Nc5ccc(F)cc5)n(C)c4=O)cc3F)ccnc2cc1OCCCN1CCOCC1 | 36.6% (inactive) |
| O=C(O)CCCc1c[nH]c2ccccc12 | -11.4% (inactive) |
| O=C(Nc1cn[nH]c1-c1nc2ccc(CN3CCOCC3)cc2[nH]1)NC1CC1 | -8.12% (inactive) |
| Nc1ccccc1NC(=O)c1ccc(CNc2nccc(-c3cccnc3)n2)cc1 | 0.0565% (inactive) |
| CCn1cc(-c2ccnc3[nH]c(-c4cccc(CN(C)C)c4)cc23)c(-c2ccc(NC(=O)N(C)C)cc2)n1 | 91.1% [at 57.1 µM] (inactive) |
| Nc1nc(NCCNc2ncc(-n3ccnc3)c(-c3ccc(Cl)cc3Cl)n2)ccc1[N+](=O)[O-] | 60.4% (inactive) |
| COc1cccc(Nc2c(C(N)=O)cnc3c(C)cc(S(=O)(=O)c4cccc(C(=O)N(C)C)c4)cc23)c1 | -1.13% (inactive) |
